High-throughput results (PubChem)
An excerpt weighted towards active compounds, which were near 1.1% of everything screened.
ASM inhibitor: Inhibitors of Secretory Acid Sphingomyelinase (S-ASM): qHTS; 340,000 compounds, 0.006% hits; placental ASM, HMU-PC fluorogenic substrate, 60 min; Potency, µM (highest dose often 57.5 µM), usual class: inhibitors; Sphingomyelin phosphodiesterase (Homo sapiens), P17405
Target sequence (P17405 47-631 limits assumed): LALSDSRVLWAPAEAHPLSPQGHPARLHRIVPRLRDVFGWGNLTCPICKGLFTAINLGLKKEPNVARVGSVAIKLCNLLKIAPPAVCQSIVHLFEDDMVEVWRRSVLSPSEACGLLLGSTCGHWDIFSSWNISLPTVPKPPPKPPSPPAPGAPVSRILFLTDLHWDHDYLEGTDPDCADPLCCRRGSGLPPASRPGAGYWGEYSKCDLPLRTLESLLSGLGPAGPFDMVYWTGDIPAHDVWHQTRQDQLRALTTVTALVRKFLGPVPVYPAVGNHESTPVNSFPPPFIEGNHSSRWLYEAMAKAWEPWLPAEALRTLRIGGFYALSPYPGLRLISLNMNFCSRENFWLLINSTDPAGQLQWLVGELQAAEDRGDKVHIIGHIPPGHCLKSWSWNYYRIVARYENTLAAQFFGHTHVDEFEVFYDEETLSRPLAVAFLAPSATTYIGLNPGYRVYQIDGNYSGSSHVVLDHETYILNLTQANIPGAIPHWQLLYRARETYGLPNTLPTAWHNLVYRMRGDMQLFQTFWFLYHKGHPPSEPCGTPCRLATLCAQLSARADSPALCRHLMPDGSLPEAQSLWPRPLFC
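Fluorescence read-out (Ex 386 nm, Em 447 nm) after stopping the reaction at pH 10. Enzyme: ASM from human placenta; substrate HMU-PC0, 9 uM final; 60 min, 37 °C. Compound preincubation 10 min, ambient temperature.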
gsp agonist: qHTS for Agonist of gsp, the Etiologic Mutation Responsible for Fibrous Dysplasia/McCune-Albright Syndrome: qHTS; Potency, µM (top dose mostly 76.9 µM), actives largely listed as activators; AID 624287, 2012; gsp mutant cells, cAMP HTRF, 30 min; 340,000 compounds, 0.13% hits; active means well fitted activation curve with a large enough effect; inconclusive means small, poorly fitted or top-dose-only effect, or another doubt; inactive means no such curve, though single readings can be large or run the other way; cell line not stated here;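 further: phosphodiesterase inhibitor Ro 20-1724 added with compounds to block cAMP breakdown; nearly all actives have a fitted effect of over 60% in size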
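Cells in DMEM/10% FBS with G418 were pretreated with compounds in DMSO plus […] (300 uM stock) for 30 min at 37C. cAMP was measured by HTRF (cAMP-d2 plus anti-cAMP antibody-K) after 30 min at room temperature.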
RXFP1 agonist: qHTS Assay for Agonists of the Relaxin Receptor RXFP1; HEK293T-RXFP1 cAMP TR-FRET, 30 min; response scale: percent of porcine relaxin response, buffer zero; Potency, µM (series often up to 57.5 µM), actives largely listed as activators; 370,000 compounds, 0.3% hits; AID 2676, 2010; further: nearly all actives have a fitted effect of over 60% in size
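Agonist response is measured as cAMP accumulation in an RXFP1-transfected HEK293T line under PDE4 inhibition. Values are scaled between buffer-only and 29 nM porcine relaxin, and EC50s come from standard Hill equation fits.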
a7 integrin act: qHTS for Activators of Integrin-Mediated Alleviation for Muscular Dystrophy | Potency, µM (series often up to 38.3 µM), hits mostly activators | 350,000 compounds, 0.064% hits | alpha7betagal myoblasts, beta-gal FDG fluorescence, 48 h; further: nearly all actives have a fitted effect of over 60% in size
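Alpha7betagal+/- myoblasts (passage 13) were plated 16-24 hr, then exposed to compounds (1:260 dilution of DMSO stock) for 48 hours at 37C. After MPER lysis, β-galactosidase reporter activity was read as FDG fluorescence (ex 480/em 540) after 30 minutes.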
gsp antag: qHTS for Antagonists of gsp, the Etiologic Mutation Responsible for Fibrous Dysplasia/McCune-Albright Syndrome: qHTS; gsp-mutant cells, cAMP HTRF, 30 min; 340,000 compounds, 0.4% hits; Potency, µM (doses to about 76.9 µM), usual class: inhibitors; AID 624288, 2012; calls by dose curve; cell line not stated here;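 further: intracellular cAMP measured with PDE inhibitor Ro 20-1724 present during compound exposure; nearly all actives have a fitted effect of over 65% in size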
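HTRF cAMP read-out (cAMP-d2 plus anti-cAMP antibody-K in lysis buffer, 30 min RT). Before lysis, cells are exposed to compounds with […] for 30 min at 37C in DPBS containing Ca/Mg, BSA and Tween 20.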
RXFP1 antagonist: qHTS Assay for Antagonists of the Relaxin Receptor RXFP1. Relaxin receptor 1 (Homo sapiens), Q9HBX9. HEK293-RXFP1, relaxin-stimulated cAMP HTRF, 30 min; stronger effect = lower value. activity change, negative = inhibition, % at 57.5 µM. 350,000 compounds, 0.59% hits;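 active means activity change of -60% or lower, but not beyond a set lower limit; inconclusive means change between -60% and -40%, or beyond the set limit; inactive means change above -40%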
Numbers stand for hits; [ ] = remark or other dose. Unless noted, the call rests on the fitted dose curve; in most records, active means well fitted curve in the direction sought with a large enough effect; inconclusive means small, poorly fitted or top-dose-only effect, or another doubt; inactive means no such curve, though single readings can be large; an effect the other way counts as inactive or inconclusive.

`COCCCN1CCN(C2Cc3ccccc3Sc3ccc(Cl)cc32)CC1` (centres undefined) gave ASM inhibitor inactive, gsp agonist inactive, RXFP1 agonist inactive, a7 integrin act inactive and gsp antag inactive.
For CCOC(=O)N1CCN(C(=O)c2ccc(Cn3c(=S)[nH]c4cc5c(cc4c3=O)OCO5)cc2)CC1 the results were ASM inhibitor inactive, gsp agonist inactive, RXFP1 agonist inactive, a7 integrin act inactive, gsp antag inconclusive and RXFP1 antagonist -92.
CCc1cc2c(=O)c(-c3ccc4c(c3)OCCO4)c(C)oc2cc1OS(C)(=O)=O was read as ASM inhibitor inactive, gsp agonist inactive, RXFP1 agonist inactive, a7 integrin act inactive, gsp antag 50.1µM and RXFP1 antagonist inactive.
Screening CC(C)C(C(=O)Nc1ccncc1)c1ccc(Cl)cc1 (centres undefined) returned ASM inhibitor inactive, gsp agonist inactive, RXFP1 agonist inactive, a7 integrin act inactive, gsp antag inactive and RXFP1 antagonist inactive.
For C=CCn1c(Sc2ncc([N+](=O)[O-])s2)n[nH]c1=O the results were ASM inhibitor inactive, gsp agonist inactive[15.4 µM], RXFP1 agonist inactive, a7 integrin act inactive, gsp antag inactive and RXFP1 antagonist -80.
For COc1ccc(/C=N/NC(=O)c2[nH]c3ccc(Br)cc3c2-c2ccccc2)c(C(=O)O)c1OC the results were ASM inhibitor inconclusive, gsp agonist inactive[15.4 µM], RXFP1 agonist inactive, a7 integrin act inactive, gsp antag inactive and RXFP1 antagonist inactive.
For COc1cc(C2Nc3cccc4cccc(c34)N2)ccc1O the results were ASM inhibitor inactive, gsp agonist inactive[15.4 µM], RXFP1 agonist inactive, a7 integrin act inactive, gsp antag inactive and RXFP1 antagonist -70.
For CCN(CC)S(=O)(=O)c1nnc(NC(=O)COc2ccc(Cl)cc2)s1 the results were RXFP1 agonist inactive and RXFP1 antagonist inactive.
`OC(CNC1CCCc2ccccc21)COc1c(Cl)cccc1Cl` (centres undefined) gave ASM inhibitor inactive, gsp agonist inactive, RXFP1 agonist inactive, a7 integrin act inactive, gsp antag inactive and RXFP1 antagonist -63.
COc1ccc(NC(=O)C(=O)NCCC2CCCCN2S(=O)(=O)c2ccccc2)cc1 (centres undefined) was read as ASM inhibitor inactive, gsp agonist inactive, RXFP1 agonist inactive, a7 integrin act inactive, gsp antag inactive and RXFP1 antagonist inactive.
CC1(C)CC[C@]2(C(=O)O)CC[C@]3(C)C(=CC[C@@H]4[C@@]5(C)CC[C@H](O[C@@H]6O[C@H](C(=O)O)[C@@H](O)[C@H](O[C@@H]7OC[C@H](O)[C@H](O)[C@H]7O)[C@H]6O)C(C)(C)[C@@H]5CC[C@]43C)[C@@H]2C1 was read as ASM inhibitor inactive, a7 integrin act inactive and gsp antag 44.7µM.
O=C(O)Cn1cnnn1 was read as RXFP1 antagonist inactive.
For Cc1ccc(Nc2ccc(N3CCN(C(=O)c4cccc([N+](=O)[O-])c4)CC3)nn2)cc1 the results were RXFP1 agonist inactive and RXFP1 antagonist inactive.
For COc1ccc(-c2c(C)nn3c4c(cnc23)C(=O)CC(c2ccccc2)C4)cc1 (centres undefined) the results were RXFP1 agonist inactive.
`COc1cc(C2c3c(-c4ccccc4O)n[nH]c3C(=O)N2CCO)ccc1OCc1ccccc1` (centres undefined) gave RXFP1 agonist inactive and RXFP1 antagonist inactive.
`COc1ccc(CC(=O)NNC(=O)c2ccccn2)cc1` gave ASM inhibitor inactive, gsp agonist inactive, RXFP1 agonist inactive, a7 integrin act inactive, gsp antag inactive and RXFP1 antagonist -61.
`O=S(=O)(c1ccccc1)N1CCC(c2ccncc2)CC1` gave RXFP1 agonist inactive and RXFP1 antagonist -106.
COC(=O)c1ccc(CC(=O)c2ccc(O)cc2O)o1 was read as ASM inhibitor inactive, gsp agonist inactive, RXFP1 agonist inactive, a7 integrin act inactive, gsp antag inconclusive and RXFP1 antagonist inactive.
For CCc1cccc2c(SC(C)C(=O)NCC3CCCO3)nc(-c3ccccc3)nc12 (centres undefined) the results were ASM inhibitor inactive, gsp agonist inactive, RXFP1 agonist inactive, a7 integrin act inactive, gsp antag inactive and RXFP1 antagonist inactive.
For Cc1ccc(NC(=O)CSc2nnc(Cc3cccn3C)n2-c2ccc(F)cc2)c(C)c1 the results were ASM inhibitor inactive, gsp agonist inactive, RXFP1 agonist inactive, a7 integrin act inactive, gsp antag 50µM and RXFP1 antagonist inactive.
`c1ccc(CN2CCCC3(CCCN(Cc4nc(COc5ccccc5)no4)C3)C2)cc1` (centres undefined) gave ASM inhibitor inactive, gsp agonist inactive, RXFP1 agonist inactive, a7 integrin act inactive, gsp antag inactive and RXFP1 antagonist inactive.
O=c1c(=O)n(-c2ccccc2)ccn1Cc1c(F)cccc1Cl was read as RXFP1 agonist inactive and RXFP1 antagonist inactive.
Cc1ccc(-c2nnc(N3CCN(C(=O)c4cccs4)CC3)c3ccccc23)cc1 was read as ASM inhibitor inactive, gsp agonist inactive, RXFP1 agonist inactive, a7 integrin act inactive, gsp antag 45µM and RXFP1 antagonist inactive.
CCc1ccccc1NC(=O)Cn1c(C(=O)OC)cc2oc(C)cc21 was read as RXFP1 agonist inactive and RXFP1 antagonist inactive.
CCOC(=O)c1cnc2c(ccc3ccccc32)c1Nc1ccc(OC)cc1OC was read as RXFP1 agonist inactive and RXFP1 antagonist inactive.
`COc1ccccc1N1CCN(C(=O)CCCn2c(=S)[nH]c3ccccc3c2=O)CC1` gave gsp agonist inactive, a7 integrin act inactive and RXFP1 antagonist -65.
`CC(CCc1ccccc1)NC(=O)c1ccccc1Cl` (centres undefined) gave ASM inhibitor inactive, gsp agonist inactive, RXFP1 agonist inactive, a7 integrin act inactive, gsp antag inactive and RXFP1 antagonist -74.0.
Screening Cc1cc(C)c2sc(N3CCN(C(=O)c4ccc(N(C)C)cc4)CC3)nc2c1 returned RXFP1 agonist inactive.
For CC(C)Oc1cccc(C(=O)C2CCCN(Cc3cnc(N4CCOCC4)s3)C2)c1 (centres undefined) the results were ASM inhibitor inactive, gsp agonist inactive, RXFP1 agonist inactive, a7 integrin act inactive, gsp antag inactive and RXFP1 antagonist -65.
Screening Cc1ccc(S(=O)(=O)NCC(=O)NCc2cc(=O)n(C)c(=O)n2C)cc1 returned ASM inhibitor inactive, gsp agonist inactive, RXFP1 agonist inactive, a7 integrin act inactive, gsp antag inactive and RXFP1 antagonist inactive.
CC1(C)C(=O)N(CC(=O)Nc2cccc(F)c2)c2ccc(S(=O)(=O)N3CCCCC3)cc21 was read as RXFP1 agonist inactive and RXFP1 antagonist inactive.
For CCC12CN3CC(C)(CN(C1)C3c1c[nH]c3ccc(OC)cc13)C2=O (centres undefined) the results were RXFP1 agonist inactive and RXFP1 antagonist inactive.
For CCC[C@@H](NS(=O)(=O)c1ccc(C)cc1)C(=O)Oc1ccc2c3c(c(=O)oc2c1)CCC3 the results were ASM inhibitor inactive, gsp agonist inconclusive, RXFP1 agonist inactive, a7 integrin act inactive, gsp antag 28µM and RXFP1 antagonist inactive.
